Source: PubChem BioAssay (NCI)
The panel holds about 83,000 compounds, 20% with a hit somewhere; the sample as a whole holds those more often.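 Each cell line was grown in a 96-well plate and treated with one concentration of compound for 48 hours. Values below 10 were considered active.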 Values without a mark were called inactive. Calls of active or inactive are those of the source.

Assays:
Experiment in all cases: NCI-60 one-dose screen, 48 h (100 = growth as untreated, 0 = no growth, -100 = all killed)
Details in all cases: 10 µM unless noted
HCT-15 colon = system: HCT-15 colon
HT29 colon = system: HT29 colon
SNB-75 CNS = system: SNB-75 CNS
SNB-19 CNS = system: SNB-19 CNS
U251 CNS = system: U251 CNS
PC-3 prostate = system: PC-3 prostate
UACC-62 melanoma = system: UACC-62 melanoma
LOX IMVI melanoma = system: LOX IMVI melanoma
SK-MEL-28 melanoma = system: SK-MEL-28 melanoma
SK-MEL-2 melanoma = system: SK-MEL-2 melanoma
EKVX NSCLC = system: EKVX NSCLC
SN12C renal = system: SN12C renal
UO-31 renal = system: UO-31 renal
TK-10 renal = system: TK-10 renal
ACHN renal = system: ACHN renal
CAKI-1 renal = system: CAKI-1 renal
CCRF-CEM leukemia = system: CCRF-CEM leukemia
MOLT-4 leukemia = system: MOLT-4 leukemia
A498 renal = system: A498 renal

Compound	growth (HCT-15 colon)	growth (HT29 colon)	growth (SNB-75 CNS)	growth (SNB-19 CNS)	growth (U251 CNS)	growth (PC-3 prostate)	growth (UACC-62 melanoma)	growth (LOX IMVI melanoma)	growth (SK-MEL-28 melanoma)	growth (SK-MEL-2 melanoma)	growth (EKVX NSCLC)	growth (SN12C renal)	growth (UO-31 renal)	growth (TK-10 renal)	growth (ACHN renal)	growth (CAKI-1 renal)	growth (CCRF-CEM leukemia)	growth (MOLT-4 leukemia)	growth (A498 renal)
CC1=C[C@H]2c3c(c(O)c(O)c4oc5cc(O)ccc5c(=O)c34)[C@H](c3cc(O)c(O)c4oc5cc(O)ccc5c(=O)c34)[C@H]2C(C)(C)C1	33.4%	20.2%	21.3%	22.1%	14.8%	29.7%	5.54% (active)	16.2%	46.9%	44.8%	51.1%	28.7%	46.5%	56%	37.9%	40.3%	27.1%	25.3%	–
Nc1nc2ccc3[nH]ncc3c2c2c1CCCC2	3.93% (active)	5.02% (active)	-46.9% (active)	8.98% (active)	8.3% (active)	3.35% (active)	10.9%	-9.24% (active)	9.47% (active)	-7.53% (active)	-4.32% (active)	11.3%	5.99% (active)	4.7% (active)	3.71% (active)	6.67% (active)	0.983% (active)	-2.01% (active)	–
CC(=O)c1cc2c(N)c(C(=O)Nc3cccc(F)c3C)sc2nc1C	85%	81.6%	68.1%	83.1%	93.3%	81.4%	52.1%	96.9%	97.4%	68.5%	95.7%	95.1%	91.2%	100%	89.4%	–	86.7%	79.1%	43%
CCOC(=O)c1c(C)oc2ncnc(N3CCN(C(=O)COc4ccc(SC)cc4)CC3)c12	95.8%	95.3%	83%	97.9%	87.5%	82.2%	86.8%	90.5%	110%	95.4%	88.1%	94.9%	74.4%	103%	93.5%	82.7%	91.5%	88.6%	–
CCCOc1cc2ccccc2cc1C(=O)Nc1nc(N)c2c(ccc3nccc32)[nH]1	-44.7% (active)	-63.3% (active)	-90.3% (active)	-76.4% (active)	-83.5% (active)	-27.9% (active)	-81% (active)	-73.7% (active)	-84.9% (active)	-49.6% (active)	-73.7% (active)	-63.6% (active)	-65% (active)	-37.3% (active)	-80.9% (active)	-46.7% (active)	-13% (active)	-40.9% (active)	-87.6% (active)
CCCSc1ccc2nc(NC(=O)OC)[nH]c2c1	18.1%	2.84% (active)	22.4%	29.9%	14.1%	20.7%	27.6%	50.1%	53.7%	7.33% (active)	58.2%	41.5%	45.5%	39.7%	48.6%	55%	10.6%	23.6%	-5.4% (active)
Cn1nc(N)c2cc([C@@H]3Nc4ccc5[nH]ncc5c4[C@H]4C5CCC(C5)[C@@H]34)ccc21 (stereo partly drawn)	17.9%	11.6%	-17.9% (active)	29.5%	21.1%	17.4%	32.1%	38.8%	53.2%	46.6%	47.1%	50.7%	40.6%	80.4%	39.6%	40.9%	16.7%	20.1%	–
COc1cc2c(cc1-c1c(C)noc1C)ncc1nc(-c3ccccn3)n([C@H](C)COC(F)F)c12	23.2%	24.2%	34%	60.2%	48.8%	34%	23.9%	20.9%	67.3%	76.3%	59%	62.8%	18.8%	33%	40.1%	34.2%	41%	44.4%	-12.2% (active)
Cc1nn(-c2cc(=O)[nH]c3ccc(Cl)cc23)c(N)c1C#N	103%	110%	61.2%	108%	102%	95.6%	98.8%	92.9%	115%	100%	92.3%	102%	70.7%	133%	99%	85.8%	101%	110%	–
CCN=C1C=CC(=C(c2ccc(N)cc2)c2ccc(N(CC)CC)c(C)c2)C=C1	7.26% (active)	5.82% (active)	-28.4% (active)	11.5%	-19% (active)	-5.29% (active)	-36.6% (active)	-56.2% (active)	-19.1% (active)	-15.3% (active)	10.6%	-14% (active)	3.22% (active)	15.4%	-2.24% (active)	14.1%	-19.5% (active)	-4.13% (active)	-26.5% (active)
CCOC(=O)c1cc(C(=O)c2ccc(O)c(O)c2)n2ccc(-c3ccn4c(C(=O)c5ccc(O)c(O)c5)cc(C(=O)OCC)c4c3)cc12	88%	96%	87.3%	93.9%	97%	89.1%	97.9%	89%	113%	103%	94.9%	94.7%	63.4%	83.3%	97.4%	–	84.5%	63.3%	96.6%
O=C(Oc1cccnc1)c1ccsc1Nc1ccnc(C(F)(F)F)c1	45.9%	4.26% (active)	80.5%	97.7%	92.5%	83.8%	91.5%	21.9%	89.3%	72.6%	110%	55.2%	91.6%	94.8%	107%	72.7%	23.7%	8.64% (active)	104%
O=C(/C=C/c1cc(CN2CCOCC2)c(O)c2ncccc12)c1cc(CN2CCOCC2)c(O)c2ncccc12	16.2%	16.8%	32.2%	20.7%	3.35% (active)	23.7%	10.1%	19.3%	37%	20.7%	23.5%	26.1%	11.1%	22.1%	9.19% (active)	14.1%	–	31.1%	32.4%
CCCOc1cc2ccccc2cc1C(=O)Nc1nc(NC)c2c(ccc3nccc32)[nH]1	-50% (active)	-73.1% (active)	-87.1% (active)	-78.8% (active)	-85.5% (active)	-51.5% (active)	-77.3% (active)	-81% (active)	-84.4% (active)	-60.8% (active)	-78.4% (active)	-71.7% (active)	-88.8% (active)	–	-90.7% (active)	-63.8% (active)	-30.2% (active)	-56.1% (active)	-92% (active)
N#CN1CCC[C@H]1C(=O)N1CCc2c(-c3[nH]nc4ncccc34)cccc21	7.65% (active)	-53.9% (active)	-16% (active)	17.1%	-27.6% (active)	21.6%	7.64% (active)	4.55% (active)	24.6%	3.74% (active)	14.6%	–	2.24% (active)	-15.6% (active)	6.01% (active)	-32.8% (active)	17.5%	7.28% (active)	-36.5% (active)
CCOC(=O)c1c(C(=O)OCC)c2cc(-c3ccn4c(C(=O)c5ccccc5)c(C(=O)OCC)c(C(=O)OCC)c4c3)ccn2c1C(=O)c1ccccc1	95.6%	97.3%	84.1%	100%	99.7%	80.6%	85.2%	85.1%	113%	89.8%	90.4%	93.6%	66.6%	112%	96.3%	–	72.9%	68.1%	86.8%
